Where a name gives a salt, the structure may show the parent alone.
Experiments:
Assay in all cases: phenotypically active (imaging signature differs from DMSO and reproducible) at any of 0.3-9 uM (binary (1 = active, 0 = inactive)); higher = active
Conditions in all cases: treatment time: 24 h
[1] = tested on: A549-ACTB-RAB5A
In short: (§1)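 Each of fifteen gene-edited A549, HepG2 and WPMY1 reporter lines, marked with BFP for segmentation and GFP and RFP/FusionRed, was treated in four wells at 0.3, 1, 3 or 9 µM for 24 h prior to live imaging. Normalisation of per-well live-cell features used solvent control wells. Deviation needed ≥3 of 4 wells beyond the 95th percentile of control Euclidean distances, and reproducibility needed a median replicate Pearson correlation above the 95th percentile of non-replicates. Both were required for phenotypic activity.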

[2] = tested on: A549-CANX-COX4
In short: as §1

[3] = tested on: A549-GM130-SQSTM1
In short: as §1

[4] = tested on: A549-TP53BP1-CLTA
In short: as §1

[5] = tested on: A549-TUBA1B-RELA
In short: as §1

[6] = tested on: HepG2-ACTB-RAB5A
In short: as §1

[7] = tested on: HepG2-CANX-COX4
In short: as §1

[8] = tested on: HepG2-GM130-SQSTM1
In short: as §1

[9] = tested on: HepG2-TP53BP1-CLTA
In short: as §1

[10] = tested on: HepG2-TUBA1B-RELA
In short: as §1

[11] = tested on: WPMY1-ACTB-RAB5A
In short: as §1

[12] = tested on: WPMY1-CANX-COX4
In short: as §1

[13] = tested on: WPMY1-GM130-SQSTM1
In short: as §1

[14] = tested on: WPMY1-TP53BP1-CLTA
In short: as §1

[15] = tested on: WPMY1-TUBA1B-RELA
In short: as §1

Measured: phenotypically active

NCCCC(O)(P(=O)(O)O)P(=O)(O)O [alendronate]
inactive: [1] 0 | [2] 0 | [3] 0 | [4] 0 | [5] 0 | [6] 0 | [7] 0 | [8] 0 | [9] 0 | [10] 0 | [11] 0 | [12] 0 | [13] 0 | [14] 0 | [15] 0

O=C(Nc1c(Cl)cncc1Cl)c1ccc(OC(F)F)c(OCC2CC2)c1 [roflumilast]
inactive: [1] 0 | [2] 0 | [3] 0 | [4] 0 | [5] 0 | [6] 0 | [7] 0 | [8] 0 | [9] 0 | [10] 0 | [11] 0 | [12] 0 | [13] 0 | [14] 0 | [15] 0

O=[N+]([O-])c1cc([N+](=O)[O-])c(/C=C/c2ccc(Cl)c(Cl)c2)cc1/C=C/c1ccc(Cl)c(Cl)c1
inactive: [1] 0 | [2] 0 | [3] 0 | [4] 0 | [5] 0 | [6] 0 | [7] 0 | [8] 0 | [9] 0 | [10] 0 | [11] 0 | [12] 0 | [13] 0 | [14] 0 | [15] 0

O=C(Nc1cccnc1)c1cc(-c2ccnc(F)c2)ccc1OCc1ccccc1
inactive: [1] 0 | [2] 0 | [3] 0 | [4] 0 | [5] 0 | [6] 0 | [7] 0 | [8] 0 | [9] 0 | [10] 0 | [11] 0 | [12] 0 | [13] 0 | [14] 0 | [15] 0

Cc1cccc(Nc2ccccc2C(=O)O)c1C [mefenamic-acid]
inactive: [1] 0 | [2] 0 | [3] 0 | [4] 0 | [5] 0 | [6] 0 | [7] 0 | [8] 0 | [9] 0 | [10] 0 | [11] 0 | [12] 0 | [13] 0 | [14] 0 | [15] 0

NS(=O)(=O)c1cc(Cl)c(Cl)c(S(N)(=O)=O)c1 [diclofenamide]
inactive: [1] 0 | [2] 0 | [3] 0 | [4] 0 | [5] 0 | [6] 0 | [7] 0 | [8] 0 | [9] 0 | [10] 0 | [11] 0 | [12] 0 | [13] 0 | [14] 0 | [15] 0

O=C1NCCCC1C(=O)NCCc1c[nH]c2ccc(O)cc12 (stereo not given)
inactive: [1] 0 | [2] 0 | [3] 0 | [4] 0 | [5] 0 | [6] 0 | [7] 0 | [8] 0 | [9] 0 | [10] 0 | [11] 0 | [12] 0 | [13] 0 | [14] 0 | [15] 0

C[C@@H](CO)CCC[C@@H](C)[C@H]1CC[C@H]2[C@@H]3CC=C4C[C@@H](O)CC[C@]4(C)[C@H]3CC[C@]12C [27-Hydroxycholesterol]
inactive: [1] 0 | [2] 0 | [3] 0 | [4] 0 | [5] 0 | [6] 0 | [7] 0 | [8] 0 | [9] 0 | [10] 0 | [11] 0 | [12] 0 | [13] 0 | [14] 0 | [15] 0

CN(N=O)C(=O)N[C@@H](C=O)[C@@H](O)[C@H](O)[C@H](O)CO.CN(N=O)C(=O)N[C@H]1C(O)O[C@H](CO)[C@@H](O)[C@@H]1O [streptozotocin]
inactive: [1] 0 | [2] 0 | [3] 0 | [4] 0 | [5] 0 | [6] 0 | [7] 0 | [8] 0 | [9] 0 | [10] 0 | [11] 0 | [12] 0 | [13] 0 | [14] 0 | [15] 0

COc1ccc(CCN(C)CCCN2CCc3cc(OC)c(OC)cc3CC2=O)cc1OC [zatebradine]
inactive: [1] 0 | [2] 0 | [3] 0 | [4] 0 | [5] 0 | [6] 0 | [7] 0 | [8] 0 | [9] 0 | [10] 0 | [11] 0 | [12] 0 | [13] 0 | [14] 0 | [15] 0

CC[C@]12CCCN3CCc4c(n(c5ccccc45)[C@@](O)(C(=O)OC)C1)[C@@H]32 [Vincamine]
inactive: [1] 0 | [2] 0 | [3] 0 | [4] 0 | [5] 0 | [6] 0 | [7] 0 | [8] 0 | [9] 0 | [10] 0 | [11] 0 | [12] 0 | [13] 0 | [14] 0 | [15] 0

Cc1ccc([N+](=O)[O-])cc1S(=O)(=O)N(C)C
inactive: [1] 0 | [2] 0 | [3] 0 | [4] 0 | [5] 0 | [6] 0 | [7] 0 | [8] 0 | [9] 0 | [10] 0 | [11] 0 | [12] 0 | [13] 0 | [14] 0 | [15] 0

Cc1ccc(-c2csc3ncnc(SCCC(=O)O)c23)cc1
inactive: [1] 0 | [2] 0 | [3] 0 | [4] 0 | [5] 0 | [6] 0 | [7] 0 | [8] 0 | [9] 0 | [10] 0 | [11] 0 | [12] 0 | [13] 0 | [14] 0 | [15] 0

COc1cc2c3cc1Oc1cc(ccc1O)C[C@@H]1c4c(cc(OC)c(O)c4Oc4ccc(cc4)C[C@@H]3N(C)CC2)CC[N+]1(C)C [(+)-Tubocurarine chloride]
inactive: [1] 0 | [2] 0 | [3] 0 | [4] 0 | [5] 0 | [6] 0 | [7] 0 | [8] 0 | [9] 0 | [10] 0 | [11] 0 | [12] 0 | [13] 0 | [14] 0 | [15] 0

C/N=C(\NC#N)NCCSCc1nc[nH]c1C [cimetidine]
inactive: [1] 0 | [2] 0 | [3] 0 | [4] 0 | [5] 0 | [6] 0 | [7] 0 | [8] 0 | [9] 0 | [10] 0 | [11] 0 | [12] 0 | [13] 0 | [14] 0 | [15] 0

CC(=O)N1CCN(C)CC1 [1-Acetyl-4-methylpiperazine hydrochloride]
inactive: [1] 0 | [2] 0 | [3] 0 | [4] 0 | [5] 0 | [6] 0 | [7] 0 | [8] 0 | [9] 0 | [10] 0 | [11] 0 | [12] 0 | [13] 0 | [14] 0 | [15] 0

Cn1cccc1/C=C1\C(=O)NC(=O)c2ccccc21
inactive: [1] 0 | [2] 0 | [3] 0 | [4] 0 | [5] 0 | [6] 0 | [7] 0 | [8] 0 | [9] 0 | [10] 0 | [11] 0 | [12] 0 | [13] 0 | [14] 0 | [15] 0

NC(=O)c1cccc(N)c1 [3-Aminobenzamide]
inactive: [1] 0 | [2] 0 | [3] 0 | [4] 0 | [5] 0 | [6] 0 | [7] 0 | [8] 0 | [9] 0 | [10] 0 | [11] 0 | [12] 0 | [13] 0 | [14] 0 | [15] 0

Cc1cc(-c2ccc(/C=C3\S/C(=N\c4ccc(Cl)c(C(=O)O)c4)NC3=O)o2)c([N+](=O)[O-])cc1C
inactive: [1] 0 | [2] 0 | [3] 0 | [4] 0 | [5] 0 | [6] 0 | [7] 0 | [8] 0 | [9] 0 | [10] 0 | [11] 0 | [12] 0 | [13] 0 | [14] 0 | [15] 0

N#Cc1ccc(C(c2ccc(C#N)cc2)n2cncn2)cc1 [Letrozole]
inactive: [1] 0 | [2] 0 | [3] 0 | [4] 0 | [5] 0 | [6] 0 | [7] 0 | [8] 0 | [9] 0 | [10] 0 | [11] 0 | [12] 0 | [13] 0 | [14] 0 | [15] 0

COc1ccc([C@@H]2CC(=O)c3c(O)cc(O)cc3O2)cc1O [Hesperetin]
inactive: [1] 0 | [2] 0 | [3] 0 | [4] 0 | [5] 0 | [6] 0 | [7] 0 | [8] 0 | [9] 0 | [10] 0 | [11] 0 | [12] 0 | [13] 0 | [14] 0 | [15] 0

Reference: the supplement of paper PMC7411054
